Measurements as given in the supplement of paper PMC8728848.
Only a selection was taken, and the strongest signals are over-represented in it overall.

Assays:
Test in all cases: glycan array binding signal (z-score within array); higher = stronger binding
Settings in all cases: glycan notation: IUPAC condensed, linker removed
[1] = target: Fuc(a1-2)Gal(b1-3)GlcNAc(b1-3)[Gal(b1-4)[Fuc(a1-3)]GlcNAc(b1-6)]Gal(b1-4)Glc
Procedure, shortened: (§1)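 Glycan array data were curated from 3228 arrays in the Consortium for Functional Glycomics database and kept only where the protein sequence was available. Glycan names were converted to IUPAC-condensed notation, and columns mapping to the same glycan were averaged. The binding signal is a within-array Z-score, averaged across arrays of the same protein sequence at different concentrations or buffers and across linkers. Negative Z-scores can be read as non-binding.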

[2] = target: Fuc(a1-2)Gal(b1-4)GlcNAc(b1-2)Man(a1-3)[Fuc(a1-2)Gal(b1-4)GlcNAc(b1-2)Man(a1-6)]Man(b1-4)GlcNAc(b1-4)GlcNAc
Procedure, shortened: as §1

[3] = target: Fuc(a1-2)[GalNAc(a1-3)]Gal(b1-4)GlcNAc(b1-3)Gal(b1-4)GlcNAc(b1-3)Gal(b1-4)GlcNAc
Procedure, shortened: as §1

[4] = target: Fuc(a1-2)[GalNAc(a1-4)]Gal(b1-4)GlcNAc
Procedure, shortened: as §1

Gal(a1-2)Gal = target: Gal(a1-2)Gal
Procedure, shortened: as §1

[5] = target: Gal(a1-3)[Gal(a1-4)]Gal(b1-4)GlcNAc
Procedure, shortened: as §1

Gal(a1-4)Gal(b1-4)GlcNAc = target: Gal(a1-4)Gal(b1-4)GlcNAc
Procedure, shortened: as §1

[6] = target: Gal(b1-4)GlcNAc(b1-6)Gal(b1-4)GlcNAc(b1-6)GalNAc
Procedure, shortened: as §1

[7] = target: Gal(b1-4)GlcNAc(b1-6)GalNAc
Procedure, shortened: as §1

Gal3S6S(b1-4)GlcNAc6S = target: Gal3S6S(b1-4)GlcNAc6S
Procedure, shortened: as §1

GalNAc(b1-3)Gal = target: GalNAc(b1-3)Gal
Procedure, shortened: as §1

[8] = target: GalNAc(b1-3)Gal(a1-4)Gal(b1-4)GlcNAc
Procedure, shortened: as §1

[9] = target: GalNAc(b1-3)Gal(a1-4)Gal(b1-4)GlcNAc(b1-3)Gal(b1-4)Glc
Procedure, shortened: as §1

[10] = target: GlcNAc(a1-4)Gal(b1-4)GlcNAc(b1-3)Gal(b1-4)Glc
Procedure, shortened: as §1

GlcNAc(b1-6)GalNAc = target: GlcNAc(b1-6)GalNAc
Procedure, shortened: as §1

Kdn(a2-3)Gal(b1-3)GlcNAc = target: Kdn(a2-3)Gal(b1-3)GlcNAc
Procedure, shortened: as §1

Kdn(a2-3)Gal(b1-4)GlcNAc = target: Kdn(a2-3)Gal(b1-4)GlcNAc
Procedure, shortened: as §1

Man(a1-3)[Man(a1-6)]Man = target: Man(a1-3)[Man(a1-6)]Man
Procedure, shortened: as §1

[11] = target: Man(a1-3)[Man(a1-6)]Man(a1-6)[Man(a1-2)Man(a1-3)]Man(b1-4)GlcNAc(b1-4)GlcNAc
Procedure, shortened: as §1

[12] = target: Neu5Ac(a2-3)Gal(b1-3)GalNAc
Procedure, shortened: as §1

[13] = target: Neu5Ac(a2-3)Gal(b1-3)GalNAc(b1-3)Gal(b1-4)GlcNAc
Procedure, shortened: as §1

[14] = target: Neu5Ac(a2-3)Gal(b1-3)[Neu5Ac(a2-3)Gal(b1-4)]GlcNAc
Procedure, shortened: as §1

Neu5Ac(a2-3)GalNAc = target: Neu5Ac(a2-3)GalNAc
Procedure, shortened: as §1

[15] = target: Neu5Ac(a2-6)GlcNAc(b1-4)GlcNAc
Procedure, shortened: as §1

[16] = target: Neu5Ac(b2-6)Gal(b1-4)GlcNAc
Procedure, shortened: as §1

Neu5Ac(b2-6)GalNAc = target: Neu5Ac(b2-6)GalNAc
Procedure, shortened: as §1

[17] = target: Neu5Gc(a2-3)Gal(b1-4)[Fuc(a1-3)]GlcNAc
Procedure, shortened: as §1

Neu5Gc(a2-6)GalNAc = target: Neu5Gc(a2-6)GalNAc
Procedure, shortened: as §1

B1: HHL-1 (Homo sapiens), P07306 (protein)
chain: TKEYQDLQHLDNEESDHHQLRKGPPPPQPLLQRLCSGPRLLLLSLGLSLLLLVVVCVIGSQNSQLQEELRGLRETFSNFTASTEAQVKGLSTQGGNVGRKMKSLESQLEKQQKDLSEDHSSLLLHVKQFVSDLRSLSCQMAALQGNGSERTCCPVNWVEHERSCYWFSRSGKAWADADNYCRLEDAHLVVVTSWEEQKFVQHHIGPVNTWMGLHDQNGPWKWVDGTDYETGFKNWRPEQPDDWYGHGLGGGEDCAHFTDDGRWNDDVCQRPYRWVCETELDKASQEPPLL
[1]
  glycan array binding signal (z-score): 0.628
[2]
  glycan array binding signal (z-score): -0.533
[3]
  glycan array binding signal (z-score): -0.3
[4]
  glycan array binding signal (z-score): 7.69
Gal(a1-2)Gal
  glycan array binding signal (z-score): 0.419
[5]
  glycan array binding signal (z-score): 0.667
Gal(a1-4)Gal(b1-4)GlcNAc
  glycan array binding signal (z-score): -0.54
[6]
  glycan array binding signal (z-score): 0.262
[7]
  glycan array binding signal (z-score): 4.51
Gal3S6S(b1-4)GlcNAc6S
  glycan array binding signal (z-score): 0.503
GalNAc(b1-3)Gal
  glycan array binding signal (z-score): 4.09
[8]
  glycan array binding signal (z-score): 5.53
[9]
  glycan array binding signal (z-score): 5.52
[10]
  glycan array binding signal (z-score): -0.538
GlcNAc(b1-6)GalNAc
  glycan array binding signal (z-score): 7.59
Kdn(a2-3)Gal(b1-3)GlcNAc
  glycan array binding signal (z-score): -0.538
Kdn(a2-3)Gal(b1-4)GlcNAc
  glycan array binding signal (z-score): 0.051
Man(a1-3)[Man(a1-6)]Man
  glycan array binding signal (z-score): -0.472
[11]
  glycan array binding signal (z-score): -0.485
[12]
  glycan array binding signal (z-score): 0.366
[13]
  glycan array binding signal (z-score): -0.541
[14]
  glycan array binding signal (z-score): -0.548
Neu5Ac(a2-3)GalNAc
  glycan array binding signal (z-score): -0.482
[15]
  glycan array binding signal (z-score): 0.387
[16]
  glycan array binding signal (z-score): -0.409
Neu5Ac(b2-6)GalNAc
  glycan array binding signal (z-score): -0.515
[17]
  glycan array binding signal (z-score): 0.159
Neu5Gc(a2-6)GalNAc
  glycan array binding signal (z-score): -0.536
